Screening data (PubChem)
Hits are enriched below; roughly 9.5% of the tested compounds scored in any of these assays.
NS1 inh = qHTS Assay for Inhibitors of Influenza NS1 Protein Function. 270,000 tested, 0.4% active. Potency, µM (doses to about 46.1 µM); calls by dose curve; note: actives are rising curves; nearly all actives have a fitted effect of over 50% in size
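OD600 was taken as the measure of yeast growth restored by compound in an NS1-expressing S. cerevisiae strain. Cells had been washed out of glucose medium and diluted 1:100 into galactose -URA medium, pH 6.0.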
Pf growth 96h = Primary qHTS for delayed death inhibitors of the malarial parasite plastid, 96 hour incubation | P. falciparum luciferase reporter growth, 96 h | Potency, µM (series often up to 28.7 µM), hits mostly inhibitors | 320,000 tested, 6.9% active
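Plates of compound plus infected erythrocytes (2% hematocrit, 0.05% parasitemia final) incubate 96 hours, 37 C, 5% CO2. Detection reagent added; reduced luminescence from the parasites' luciferase reporter flags inhibition.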
SARS PLpro yeast = qHTS of Yeast-based Assay for SARS-CoV PLP | Potency, µM (top dose mostly 32.9 µM), hits mostly activators | 330,000 tested, 0.19% active | S. cerevisiae expressing SARS-CoV PLpro, growth rescue; calls by dose curve; note: nearly all actives have a fitted effect of over 55% in size
Pf growth 48h = Primary qHTS for delayed death inhibitors of the malarial parasite plastid, 48 hour incubation; P. falciparum luciferase growth in erythrocytes, 48 h; Potency, µM (titrated, usually from 28.7 µM), usual class: inhibitors; 310,000 tested, 5.9% active; AID 504832, 2011
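A one-generation exposure of luciferase-tagged malaria parasites in RPMI 1640/Albumax erythrocyte culture, 37 C and 5% CO2. Inhibition is inferred from decreased luminescence after adding detection reagent.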
RE007 growth inh = qHTS Assay for Inhibitors of the HIV-1 protein Vpr; Potency, µM (titrated, usually from 92.2 µM), most hits filed as inhibitors; AID 651644, 2012; S. pombe RE007 Vpr strain, BacTiter-Glo ATP luminescence, 24 h; 360,000 tested, 0.21% active; active = well fitted falling curve with a large enough effect; inconclusive = small, poorly fitted or top-dose-only effect; inactive = no such curve, though single readings can be large or run the other way; note: nearly all actives have a fitted effect of over 50% in size
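Fission yeast strain RE007, carrying one chromosomally integrated HIV-1 vpr copy, was seeded at OD 0.01 in PMG+AL medium with 23 nL pinned compound. After 24 h at 30 °C and 99% humidity, viability was read by BacTiter-Glo luminescence.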
A number is an active result; – = inactive; ? = inconclusive; · = no result given; ! = not confirmed by another sample; [ ] = dose if it differs, or a comment. Unless noted, calls come from the whole dose curve; as a rule, active = well fitted inhibition curve with a large enough effect; inconclusive = small, poorly fitted or top-dose-only effect, or another doubt; inactive = no such curve, though single readings can be large or run the other way.

SMILES	NS1 inh	Pf growth 96h	SARS PLpro yeast	Pf growth 48h	RE007 growth inh
Cc1ccc(N2CC(C(=O)Nc3cccc(S(=O)(=O)N4CCOCC4)c3)CC2=O)cc1 (stereo not drawn)	·	·	·	·	–
COc1ccc(OC)c(Nc2nc(-c3ccncc3)nc3ccccc23)c1	–	1.85µM	–	1.85µM	–
O=C(CC1C(=O)NCCN1Cc1cccc(Oc2ccccc2)c1)NCCCn1cccn1 (stereo not drawn)	–	10.4µM	–	–	–
Cc1ccc(C2CC(=O)c3cnc(N4CCN(c5ccccc5)CC4)nc3C2)cc1 (stereo not drawn)	–	·	–	–	–
CC(=O)O[C@@]12CO[C@@H]1C[C@H](O)[C@@]1(C)C(=O)[C@H](O)C3=C(C)[C@@H](OC(=O)[C@H](O)[C@@H](NC(=O)c4ccccc4)c4ccccc4)C[C@@](O)([C@@H](OC(=O)c4ccccc4)C12)C3(C)C (stereo partly drawn)	–	0.0738µM	–	0.0738µM	–
C=CCOC(=O)C1=C(C)NC(=O)NC1c1cc2c(cc1Br)OCO2 (stereo not drawn)	–	–	–	–	–
COc1ccc(CC(=O)NC(C)c2ccc(S(N)(=O)=O)cc2)cc1S(=O)(=O)N1CCOCC1 (stereo not drawn)	–	–	–	–	–
CCn1cnc2c1c(=O)n(CC(=O)OC(C)C(N)=O)c(=O)n2Cc1ccccc1 (stereo not drawn)	–	?	–	?	–
CC(C)(C)c1ccc(C(=O)NNC(=S)NCC2CCCO2)cc1 (stereo not drawn)	–	–	–	–	–
COc1ccc(-c2cc(-c3nnc(-c4ccncc4)o3)c3ccccc3n2)cc1	–	9.3µM	–	?	–
CCN(CC)c1cccc(OCC(=O)N(C)CCC#N)c1	–	–	–	10µM	–
CCN(CC)c1ncnc2c1[nH]c1ccccc12	–	·	–	4.1µM	–
COc1cc2cc(c1Cl)N(C)C(=O)C[C@H](OC(=O)C(C)C)[C@]1(C)O[C@@H]1[C@@H](C)[C@H]1C[C@](O)(NC(=O)O1)[C@@H](OC)/C=C\C=C(\C)C2	–	·	·	·	·
O=C1CCCN1CCCNS(=O)(=O)c1ccc(F)cc1F	–	–	–	–	–
Cc1cc(NC(=O)CS(=O)(=O)c2cn(Cc3cccc(Br)c3)c3ccccc23)no1	·	·	·	·	–
Cc1ccc(S(=O)(=O)[N-]c2nc3ccccc3nc2-n2cc[n+](Cc3ccccc3)c2)cc1	–	1.47µM	–	4.15µM	–
c1ccc(CN(CC2=NCCN2)c2ccccc2)cc1	–	12µM!	–	–	–
CSCC[C@H](NC(=O)OC(C)(C)C)c1nnc(SCc2ccccc2)o1	–	–	–	6.57µM	–
COc1ccc(-c2onc3ccc(C(=O)/C=C/N(C)C)cc23)cc1	–	?	–	10.4µM	–
C[C@H]1c2cccc(O)c2C(O)=C2C(=O)[C@]3(O)C(O)=C(C(N)=O)C(=O)[C@@H](N(C)C)C3[C@@H](O)C21 (stereo partly drawn)	·	0.415µM	·	3.7µM	–[18.4 µM]
C#Cc1ccc([C@H]2C=C(C(=O)N3CCN(Cc4ccc5c(c4)OCO5)CC3)O[C@@H](OCc3ccc(CO)cc3)C2)cc1	–	3.3µM	–	?	–
CN1C(=O)CSC1=S	–	–	–	–	–[18.4 µM]
Cc1ccc(C(=O)N2CCN(c3ncccn3)CC2)cc1S(=O)(=O)N1CCCCC1	–	–	?	–	–
COc1ncccc1C(=O)NC1CCCc2c1cnn2-c1cc(C)cc(C)c1 (stereo not drawn)	–	–	–	–	–
COc1ccc(CCNC(=O)CCn2cccc2)cc1OC	–	–	–	–	–
SMILES	NS1 inh	Pf growth 96h	SARS PLpro yeast	Pf growth 48h	RE007 growth inh
O=C(CC1C=Cc2ccccc2N1C(=O)c1ccccc1)c1ccccc1 (stereo not drawn)	–	0.59µM	–	?	–
C[C@H]1C=C(C(=O)N2CCN(Cc3ccc4c(c3)OCO4)CC2)O[C@@H](OCc2ccc(CO)cc2)C1	–	?	–	?	–
CCC(Sc1ccc2nnc(-c3ccc(OC)c(OC)c3)n2n1)C(=O)O (stereo not drawn)	–	?	–	·	–
COc1ccc(C(=O)CSc2nnc(CNC(=O)c3ccccc3F)n2C)cc1OC	–	–	–	–	–
CCCC[n+]1ccn(-c2nc3ccccc3nc2[N-]S(=O)(=O)c2cccs2)c1	–	5.86µM	–	?	–
Cc1onc(-c2ccccc2)c1C(=O)N1CCCN2C(=O)c3ccccc3C21 (stereo not drawn)	–	10µM	–	?	–
CCN(CC)c1ccc(NC(=O)CN2C(=O)CC(C)(C)S(=O)(=O)c3ccccc32)c(C)c1	–	8.3µM	–	?	–
CCSc1nnc(CNC(=O)C23CC4CC(CC(C4)C2)C3)n1Cc1ccccc1	–	?	–	?	–
CC1(c2ccncc2)Nc2ccccc2-c2nc3ccccc3n21 (stereo not drawn)	–	2.6µM	–	3.3µM	–
CCN1CC2=C(OC(N)=C(C#N)C2c2cccs2)/C(=C/c2cccs2)C1 (stereo not drawn)	–	–	–	12µM	–
CC1CN(C(=O)COc2ccc3c(-c4ccccc4)cc(=O)oc3c2)CC(C)O1 (stereo not drawn)	·	?	–	–	–
COC(=O)CC[C@@H](C)C1CC[C@H]2[C@H]3CC[C@H]4C[C@@H]5CCC4(C)[C@@]3(O5)[C@@H](Br)[C@@H](Br)[C@@]12C (stereo partly drawn)	–	·	·	·	·
Cc1cc(C)c(C)c(S(=O)(=O)NCCCn2ccnc2)c1C	–	6.6µM	–	?	?
S=C(NCCc1ccccc1)N1CCc2ccccc2C1	–	?	–	–	–
CC(=O)Nc1ccc(NC(=O)c2ccc(CN3CCc4ccccc4C3)cc2)cc1	–	9.3µM	–	?	–
Cc1[nH]c2ccccc2c1C(=O)C(=O)N1CCCc2ccccc21	–	10µM	–	?	–
CCOC(=O)c1ncccc1NC(=O)CC(=O)Nc1cccnc1C(=O)OCC	·	·	·	·	–
CSC1=NCCN1C(=O)Cc1ccc(F)cc1	–	9.28µM	–	·	–
CC1CC(C)CN(c2ncc3c(n2)CC(c2ccccc2Cl)CC3=O)C1 (stereo not drawn)	–	14.7µM	–	10.4µM	–
CSCC[C@H](NC(=O)OC(C)(C)C)c1nnc(SCc2cccc(F)c2)o1	–	–	–	?	–
COCCN(C(=O)COC(=O)CCCOc1ccccc1)c1c(N)n(Cc2ccccc2)c(=O)[nH]c1=O	·	–	–	–	–
CCOC(=O)c1ccc(N=Cc2cnc(N)nc2N)cc1	·	·	·	·	–
Cc1cccc(Nc2nc(NCCCN3CCOCC3)nc(N)c2[N+](=O)[O-])c1	–	?	–	15µM	–
CCN1C(=O)/C(=C\c2ccc3c(c2)OCO3)C(C(=O)OC)=C1C	–	1.85µM	–	–	–
COc1ccc(CCC(=O)NNC(=O)Cn2nc(C)cc2C)cc1	–	–	·	–	–
O=C(C1CCN(S(=O)(=O)N2CCC3(CC2)OCCO3)CC1)N1CCc2ccccc2C1	–	5.2µM	–	·	–
CC(=O)N1CCN(S(=O)(=O)c2cccc(C(=O)Nc3nc4ccccc4[nH]3)c2)CC1	–	1.9µM	–	?	–
